EphB4 ephrin blk = blocks human EphB4 binding to ephrin-B2; 0.15% of 97,000 active; EphB4 LBD / TNYL-RAW-Alexa532 peptide, fluorescence polarization; inhibition, % at 7 µM; P54760; AID 720;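 active means inhibition above the screen-wide mean inhibition plus 3 SD, cut at about 15% in these data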;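 further: 0% = DMSO wells and 100% = excess unlabeled TNYL-RAW peptide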
CYP2C19 activ = increases human CYP2C19 enzyme activity; recombinant CYP2C19, luciferin-H EGE luminescence; hits give high values; 0 = fully inhibited enzyme, 1 = untreated enzyme; activation factor at 5 µM; 96,000 tested, under 10 active;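 active means activation factor of at least 2 at 5 µM in the primary screen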;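 further: 0 = wells with 2.5 mM tranylcypromine and 1 = vehicle-only wells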
CYP2C19 inh = human CYP2C19 inhibition | P33261 | CYP2C19 Supersomes, luciferin-H EGE luminescence, 30 min | inhibition, % at 5 µM | 21% of 96,000 active | AID 778;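 active means CYP2C19 inhibition above a set limit at 5 µM in the primary screen, cut at about 50% in these data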;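 further: plate controls were negative control wells for no effect and 2.5 mM tranylcypromine positive control for full effect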
CYP2C9 activ = CYP2C9 (human) activation; activation factor at 5 µM; P11712; AID 1024; recombinant CYP2C9, luciferin-H conversion, luminescence; hits give high values; factor 1 = untreated enzyme, 0 = blocked; 1.4% of 96,000 active;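 active means activation factor of 2 or more for CYP2C9 at a 5 µM dose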;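 further: 0 = sulfaphenazole-blocked wells and 1 = vehicle-only wells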
Target sequence (P11712 whole entry, looked up): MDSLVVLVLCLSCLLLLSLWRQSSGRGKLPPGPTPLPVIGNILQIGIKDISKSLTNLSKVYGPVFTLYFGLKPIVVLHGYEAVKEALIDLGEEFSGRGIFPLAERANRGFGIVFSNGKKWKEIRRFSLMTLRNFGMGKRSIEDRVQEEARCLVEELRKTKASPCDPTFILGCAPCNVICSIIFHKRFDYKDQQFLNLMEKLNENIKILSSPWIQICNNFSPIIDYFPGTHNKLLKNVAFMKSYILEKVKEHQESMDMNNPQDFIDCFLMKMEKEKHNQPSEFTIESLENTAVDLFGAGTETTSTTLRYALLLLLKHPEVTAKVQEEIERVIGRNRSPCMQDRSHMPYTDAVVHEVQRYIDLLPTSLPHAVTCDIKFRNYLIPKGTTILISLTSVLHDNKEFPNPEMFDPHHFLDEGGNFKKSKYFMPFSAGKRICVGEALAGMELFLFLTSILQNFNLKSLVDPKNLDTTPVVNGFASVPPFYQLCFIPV
CYP2C9 inh = human CYP2C9 inhibition; CYP2C9 Supersomes, luciferin-H conversion, luminescence; inhibition, % at 5 µM; 20% of 96,000 active;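 active means blocking of liver enzyme CYP2C9 beyond about 50% at 5 µM, limit read from the data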
Starred values were filed as active, the others as inactive; · = no result given. The list is not random: actives were taken first. Their share in the collection is about 27%.

SMILES	EphB4 ephrin blk	CYP2C19 activ	CYP2C19 inh	CYP2C9 activ	CYP2C9 inh
COc1cc(CNc2ccc3[nH]c(=O)[nH]c3c2)cc(Cl)c1OCC(=O)NC(C)(C)C	14	0.2	81*	0.3	71*
CCN(CC)CCCn1c(=S)[nH]c2ncccc2c1=O	3	1	-3	1.2	-19
O=C(NCCC1=CCCCC1)c1ccc(=O)oc1	-5	0.4	56*	0.9	14
Cc1ccc(S(=O)(=O)N2CCN(C(=O)C3CCCCC3)CC2)cc1	·	0.7	29	1	4
Cc1nn(C(=O)c2ccccc2)c2c1C(=O)CC(C)(C)C2	-4	0.2	80*	0.3	69*
CCOC(=O)c1c(C)[nH]c(C)c1C(=O)CSc1nnc(-c2ccncc2)n1Cc1ccccc1	-2	0	100*	0	98*
CCCOC(=O)C1=C(C)NC2=C(C(=O)CCC2)C1c1cccc(OC)c1OC (stereo unspecified)	-1	0.2	78*	0.8	20
CCCCC(=O)N/N=C/c1ccc(Sc2cccc3cccnc23)o1	10	0.5	47	0.4	57*
COc1ccc(C(=O)NNC(=S)NC(=O)c2cc(-c3ccccc3)nc3ccccc23)cc1	5	0.9	8	0.6	42
COc1cc2c(C(=O)N3CCN(c4ccccc4)CC3)c(C)oc2cc1Br	-1	0.4	59*	0.2	79*
Clc1cccc(-c2nnc(-c3ccccc3)o2)c1	1	0.8	22	1	4
Cc1ccsc1C(=O)OCC(=O)NCc1ccc2c(c1)OCO2	·	0.4	60*	0.3	72*
CCOC(=O)c1c(CN2CCOCC2)n(-c2ccccc2)c2cc(Br)c(O)cc12	4	0.4	57*	0.4	64*
CCc1ccc(NS(=O)(=O)c2ccc3[nH]cc(C(=O)NCC4CCCO4)c(=O)c3c2)cc1 (stereo unspecified)	-8	·	·	·	·
O=C(NCc1ccco1)c1cnc2sccn2c1=O	-6	1	-4	0.8	18
CCSc1nc2ccccc2c(=O)n1OCC(=O)OC	-12	0.8	16	1.2	-22
COc1ccc(NC2CS(=O)(=O)CC2NCc2ccco2)cc1 (stereo unspecified)	·	0.1	89*	1	0
CC(C)(C)c1nc(SCC(=O)Nc2ccc(N3CCOCC3)cc2)c2ccccc2n1	7	1.1	-10	1	4
Cc1ccc(-c2onc3ccc(C=O)cc23)cc1	1	0.7	25	0.8	25
CC1CN(S(=O)(=O)c2cccc3nsnc23)CC(C)O1 (stereo unspecified)	-1	·	·	·	·
O=C(c1ccc2c(c1)c(=O)oc1ccccc12)N1CCCCC1	3	·	·	·	·
O=C(Nc1cc(C(F)(F)F)ccc1N1CCOCC1)c1n[nH]c(=O)c2ccccc12	0	1.1	-6	1.1	-9
Cc1cccc(NC(=S)NNC(=O)c2csc(C(C)C)c2)c1	4	·	·	·	·
COc1cc(S(=O)(=O)NCC2CCCO2)ccc1Br (stereo unspecified)	2	0.6	36	2.6*	-160
O=C(Oc1ccccc1Cl)c1ccc(-n2cncn2)nc1	-6	0.1	93*	0.2	78*
SMILES	EphB4 ephrin blk	CYP2C19 activ	CYP2C19 inh	CYP2C9 activ	CYP2C9 inh
Cc1noc(NS(=O)(=O)c2ccc(N/C=C\C(=O)c3ccncc3)cc2)c1C	3	1	2	0.8	16
OCCSc1c(F)c(SCCO)c(SCCO)c(F)c1SCCO	2	0.6	40	0.3	70*
Cc1cccc(OCc2nnc(SCC(=O)Nc3ccc(C)c(Cl)c3)o2)c1	6	1.2	-15	1	-2
O=C(O)C1C2C=CC3(CN(c4cccc(C(F)(F)F)c4)C(=O)C13)O2 (stereo unspecified)	-4	1.2	-19	1.2	-24
C=CCN1C(=O)CSc2ccc(C(=O)NCCC3=CCCCC3)cc21	2	0.7	26	0.5	52*
CC(C)(C)NC(=O)CN(C(=O)C1(C)CC(=O)N=C2C=CC=CN21)C1CCCC1 (stereo unspecified)	3	1	-1	0.9	7
CC(Cl)C(=O)Nc1ncc(C(F)(F)F)cc1Cl (stereo unspecified)	2	1.2	-20	0.9	10
COC(=O)CN1C(=O)C(C)=C(c2ccc(C)cc2)S1(=O)=O	·	0.6	36	0.8	16
CCNc1nc(SCCOc2ccc(C)cc2)nc(N(C)C)n1	-3	0.9	12	1	2
C/C(=C/c1oc2ccc(O)cc2c1[N+](=O)[O-])N(C)C	1	0.9	10	0.9	8
COc1ccc(N(C(=O)Nc2ccc(Cl)cc2)C2=NCCC2)cc1	9	0.9	10	0.5	54*
Cc1c(C(=O)N2CCCCC2)sc(NC(=O)c2ccco2)c1C#N	-9	·	·	·	·
COC(=O)c1cc(Br)c(=O)n(CCc2ccccc2)c1	-3	0.4	62*	0.9	14
Cc1ccc(NC(=O)c2ccc(-n3cncn3)c([N+](=O)[O-])c2)cc1	-1	0	100*	0.1	91*
C[C@H](Nc1ncnc2sc3c(c12)CCC3)C(=O)O	-4	1	-1	0.9	5
O=C(c1ccco1)N1CCN(C(=O)c2cc(-c3ccccn3)nc3ccccc23)CC1	1	1	1	1	4
CC(C)C1CC(=O)NC(SCC(=O)Nc2ccc(Br)cc2)=C1C#N (stereo unspecified)	5	0.7	27	0.8	20
CN(Cc1ccc(OC(F)F)cc1)C(=O)c1ccc2nccnc2c1	-6	0.6	38	1	3
Cc1cccc(N(C)S(=O)(=O)c2cccc3nsnc23)c1	·	0.4	64*	1.7	-70
O=C1C(N2CCOCC2)=C(n2nnc3ccccc32)C(=O)c2ccccc21	0	0	100*	0.1	90*
O=C(NCC1CCCO1)c1ccccc1-c1nc(-c2ccccc2)no1 (stereo unspecified)	13	0.8	24	0.4	58*
COc1ccc2c(c1)SCCC2=O	0	0.7	34	0.7	31
COc1cccc(-c2csc(N3CCN(C(=S)Nc4ccccc4Cl)CC3)n2)c1	3	0.3	73*	0.4	64*
CCOC(=O)c1c(C)n(OCc2ccccc2)c2ccc3c(no[n+]3[O-])c12	·	1.2	-15	0.8	16
COC(=O)c1[nH]c2ccc(F)cc2c1NS(=O)(=O)c1ccc(OC)cc1OC	4	0.4	56*	0.6	42
c1ccc(-c2nnc(-c3c[nH]c4ccccc34)nc2-c2ccccc2)cc1	1	0.9	10	0	99*
O=C(c1cccc(COc2cccc3ccccc23)c1)N1CCCC1	4	·	·	·	·
Cc1ccc(NC(=O)C2CC(=O)OC23CCOC(C)(C)C3)cc1 (stereo unspecified)	2	0.3	66*	1.1	-10

Screens (PubChem BioAssay)
